# From PubChem
# Compounds with a hit are over-represented: about 3.5% of the library has one in this group of screens.
# Tau fibril FP = qHTS for Inhibitors of Tau Fibril Formation, Fluorescence Polarization; Microtubule-associated protein tau (Homo sapiens), P10636; K18 P301L tau heparin fibrillization, Alexa594 FP, 6 h; Potency, µM (top dose mostly 57.7 µM), actives largely listed as inhibitors; actives 0.39% (n = 280,000); AID 1468, 2008; also: nearly all actives have a fitted effect of over 55% in size
# Target sequence (P10636 561-689 P618L limits assumed): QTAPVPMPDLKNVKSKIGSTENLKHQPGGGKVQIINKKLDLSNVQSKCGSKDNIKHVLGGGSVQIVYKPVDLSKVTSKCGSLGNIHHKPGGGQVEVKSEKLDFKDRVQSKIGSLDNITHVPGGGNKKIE
#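 Human tau K18 […] P301L fragment, 15 uM unlabeled plus 0.24 uM Alexa 594-labeled tau (final), with compound and 20 uM heparin in 100 mM sodium acetate pH 7; 6 hr at 37 C, then Alexa 594 FP read.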
# JMJD2E inh = qHTS Assay for Inhibitors of Human Jumonji Domain Containing 2E (JMJD2E) | Lysine-specific demethylase 4E (Homo sapiens), B2RXH2 | JMJD2E catalytic domain, FDH-coupled NADH fluorescence (FDH is formaldehyde dehydrogenase) | Potency, µM (titrated, usually from 57.1 µM), usual class: inhibitors | actives 1.6% (n = 230,000); active = well fitted inhibition curve with a large enough effect, not every such curve was filed as active; inconclusive = small, poorly fitted or top-dose-only effect, or another doubt; inactive = no such curve, though single readings can be large or run the other way; also: nearly all actives have a fitted effect of over 50% in size
# Target sequence (B2RXH2 1-337 limits assumed): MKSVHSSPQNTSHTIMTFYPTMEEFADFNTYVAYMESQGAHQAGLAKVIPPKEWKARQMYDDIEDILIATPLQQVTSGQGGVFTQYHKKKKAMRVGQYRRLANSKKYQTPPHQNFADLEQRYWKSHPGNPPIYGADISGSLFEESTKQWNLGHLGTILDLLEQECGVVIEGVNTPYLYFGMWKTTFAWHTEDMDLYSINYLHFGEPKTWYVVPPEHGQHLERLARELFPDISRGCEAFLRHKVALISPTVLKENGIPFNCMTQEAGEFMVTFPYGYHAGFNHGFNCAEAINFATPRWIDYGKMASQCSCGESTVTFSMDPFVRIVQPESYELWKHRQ
# TexasRed fluor = Total Fluorescence Counterscreen for Inhibitors of the Interaction of Thyroid Hormone Receptor and Steroid Receptor Coregulator 2 | Potency, µM (series often up to 106 µM) | actives 0.29% (n = 280,000) | TRb/SRC2 Texas Red total fluorescence interference; active = well fitted curve in either direction with a large enough effect; inconclusive = small, poorly fitted or top-dose-only effect
#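 Human TRβ ligand-binding domain (0.6 uM) and Texas Red SRC2 peptide (20 nM) in Tris buffer with 1 uM T3 and 5% DMSO were incubated with pinned compound for 5 hr at ambient temperature. Total fluorescence was computed as S + 2P (555/632 nm).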
# Tau ThT inhib = qHTS for Inhibitors of Tau Fibril Formation, Thioflavin T Binding | Microtubule-associated protein tau (Homo sapiens), P10636 | Potency, µM (top dose mostly 57.4 µM), hits mostly inhibitors | recombinant tau K18 P301L, heparin-induced fibrillization, ThT fluorescence | actives 2.1% (n = 270,000); also: nearly all actives have a fitted effect of over 55% in size
#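 Heparin-induced fibrillization of the P301L-mutant K18 repeat-domain fragment of human tau was followed by ThT binding in quantitative high-throughput format.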
# TRb SRC2 PPI = qHTS for Inhibitors of the Interaction of Thyroid Hormone Receptor and Steroid Receptor Coregulator 2 | Potency, µM (top dose mostly 106 µM), actives largely listed as inhibitors | TRbeta-SRC2 peptide binding, fluorescence polarization; receptor liganded with 1 µM T3 | AID 1469, 2008 | actives 0.065% (n = 280,000) | Thyroid hormone receptor beta (Homo sapiens), P10828; also: nearly all actives have a fitted effect of over 50% in size
#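 Fluorescence polarization of 20 nM Texas Red SRC2 peptide (20-aa NR interaction domain) bound to 0.6 uM human TRb ligand-binding domain, with 1 uM T3, after 5 hr at ambient temperature; inhibition seen as decreased polarization.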
# Tau fluor cs = Counterscreen qHTS for Inhibitors of Tau Fibril Formation, Fluorescence Polarization; tau K18 P301L Alexa594 fluorescence, heparin fibrillization; AID 1463, 2008; actives 0.93% (n = 280,000); Potency, µM (doses to about 57.7 µM); also: nearly all actives have a fitted effect of over 55% in size
#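 Human tau K18 P301L (15 uM unlabeled, 0.24 uM Alexa 594-labeled) in 100 mM sodium acetate pH 7 with 20 uM heparin, 6 hr at 37 C. ThT 30 uM added, 1 hr ambient; Alexa 594 FP and total fluorescence read at 555/632 nm.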
# Numbers stand for hits; i = inactive; ? = inconclusive; nt = no result given; [ ] = another dose, or the depositor's remark. Unless noted, calls follow the shape of the dose curve; as a rule, active = well fitted curve in the direction sought with a large enough effect; inconclusive = small, poorly fitted or top-dose-only effect, or another doubt; inactive = no such curve, though single readings can be large; an effect the other way counts as inactive or inconclusive.
SMILES,Tau fibril FP,JMJD2E inh,TexasRed fluor,Tau ThT inhib,TRb SRC2 PPI,Tau fluor cs
Cc1cccc(Cc2c(C)nc3c(-c4ccccc4)c(C)[nH]n3c2=O)c1,i,nt,8.9µM[quencher],i,i,i
O=c1c2c3c(sc2nc(NCCO)n1Cc1ccco1)CCCCC3,i,i,i,?,i,?
Cc1cccc(C(=O)NCN2CCN(c3ccccc3C#N)CC2)c1,i,?,?,i,i,i
COc1ccc(-c2nc3ccc(N4CCCC4)cc3c(=O)[nH]2)cc1OC,i,?,i,2.2µM,i,?
C(=N\Nc1ccccc1)/c1nc2ccccc2s1,?,i,i,?,i,13µM[quencher]
OCCn1c(-c2ccc(F)cc2)csc1=Nc1ccccc1,i,i,i,i,i,i
CCCOC(=O)c1ccc(Oc2c(-c3ccc(OC)cc3O)n[nH]c2C)cc1,?,i,i,i,i,10µM[quencher]
COC(=O)c1ccc(C(=O)NC(=S)Nc2ccc3nc(SC)sc3c2)cc1,i,i,i,?,i,i
CCCCC(=NCCc1c(C)[nH]c2ccc(OC)cc12)C1=C(O)CC(c2ccccc2)CC1=O (stereo unspecified),?,25.1µM,i,i,i,i
COC(=O)c1ccc(CSc2cc(C)c3cccc(C)c3n2)o1,?,i,i,i,i,i
CC(=O)Nc1ccn(C2CC3OCC(NC(=O)C4CCCN4C(=O)OC(C)(C)C)C3O2)c(=O)n1 (stereo unspecified),nt,nt,i,nt,i,nt
COc1ccc(N)c2c1C(=O)c1ccccc1C2=O,?,i,50µM[fluorescent],16µM,32µM,i
COc1ccc(C(=O)c2ccccc2)c(O)c1,i,i,i,i,i,i
CC(C(=O)O)N1C(=O)/C(=C/c2cccn2C)SC1=S (stereo unspecified),i,i,i,18µM,i,i
O=c1c2sc3ccccc3c2n(Cc2cccc(C(F)(F)F)c2)c(=O)n1Cc1ccco1,i,nt,i,i,i,i
COc1ccc2c(c1)c1ncn(CCN3CCCC3)c(=O)c1n2C,i,?,i,i,i,i
C(=N\Nc1nc2ccccc2[nH]1)/c1cccs1,18µM,i,i,5µM,?,?
O=C(CSc1ncn[nH]1)c1cccc([N+](=O)[O-])c1,?,7.9µM,i,?,i,i
Cc1cc(Nc2ccccc2)nc(-c2ccccc2O)n1,28µM,?,i,?,i,11µM[quencher]
CN1CCc2c(sc3nc(NN)n(Cc4ccccc4)c(=O)c23)C1,i,?,i,16µM,i,?
CCOC(=O)c1c(NC(C)=O)sc2c(OCC(O)CNC(C)(C)C)c(Br)ccc12 (stereo unspecified),i,i,i,i,i,i[2.34 µM]
CCOc1ccc(C(=O)N/N=C(/C)C2C(=O)c3ccccc3C2=O)cc1,i,i,i,1.8µM,i,i
O=C(/C(=C/O)N=Nc1ccccc1)c1ccco1,i,i,i,20µM,i,i
COc1ccc(CCNC(=O)CN2CCN(S(=O)(=O)c3ccc(Cl)cc3)CC2)cc1OC,i,i,i,i,i,i
COc1ccc(NC2=C(c3ccccc3)C(=O)c3ccccc32)cc1Cl,i,nt,i,i,i,?
COc1ccc(C(=O)C(/C=N/O)=N/Nc2ccc(F)cc2)cc1,i,i,i,?,i,i
CCN1CCN(CCNC(=O)CSCc2nc(-c3ccc(OC)c(OC)c3)oc2C)CC1,i,?,i,i,i,i
NS(=O)(=O)c1ccc(N/N=C/c2ccc[nH]2)c([N+](=O)[O-])c1,i,i,i,7.9µM,i,?
